A short description of assay [1]: CEETOX_H295R_11DCORT_noMTC: CeeTox H295R High-throughput Steroidogenesis Assay for 11-Deoxycortisol (11DCORT), maximum tolerated concentration (MTC) filtered results only (AID 2283911; active means hit-call score of the fitted dose curve at least 0.9, where 1 is the maximum; inactive means score below 0.9). The settings on record: actives raise or lower the signal. The method, boiled down: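 H295R, OECD 456-based; 10 uM forskolin 48 h → compound (0.1% DMSO) 48 h → medium extracted, 11DCORT by LC-MS/MS. Gain/loss vs DMSO control, all concentrations kept regardless of MTT viability.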

Assay [2] in a line: CEETOX_H295R_OHPREG_noMTC: CeeTox H295R High-throughput Steroidogenesis Assay for OH-Pregnenolone (OHPREG), maximum tolerated concentration (MTC) filtered results only (AID 2283912; active means hit-call score of the fitted dose curve at least 0.9, where 1 is the maximum; inactive means score below 0.9). The settings on record: actives raise or lower the signal. The method, boiled down: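 Readout is HPLC-MS/MS quantification of 17alpha-hydroxypregnenolone released by forskolin-stimulated H295R cells over 48 h of chemical exposure, DMSO as baseline.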

Assay [3] in a line: CEETOX_H295R_OHPROG_noMTC: CeeTox H295R High-throughput Steroidogenesis Assay for OH-Progesterone (OHPROG), maximum tolerated concentration (MTC) filtered results only (AID 2283914; active means hit-call score of the fitted dose curve at least 0.9, where 1 is the maximum; inactive means score below 0.9). The settings on record: actives raise or lower the signal. In a few lines:
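Analysis uses all tested concentrations, without maximum-tolerated-concentration screening by MTT. H295R cells, forskolin-primed (10 uM, 48 h), receive chemical for 48 h; hormone in medium measured by HPLC-MS/MS, with bidirectional curve fitting against DMSO.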

A short description of assay [4]: CEETOX_H295R_CORTISOL_noMTC: CeeTox H295R High-throughput Steroidogenesis Assay for Cortisol, maximum tolerated concentration (MTC) filtered results only (AID 2283916; active means hit-call score of the fitted dose curve at least 0.9, where 1 is the maximum; inactive means score below 0.9). The settings on record: actives raise or lower the signal. In a few lines: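 H295R adrenal cells were pre-stimulated 48 h with 10 uM forskolin, then exposed 48 h to test chemical in 0.1% DMSO. Medium cortisol was measured by MTBE extraction and HPLC-MS/MS; bidirectional fit versus DMSO, concentrations not MTC-filtered.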

Assay [5] can be described thus: CEETOX_H295R_CORTIC_noMTC: CeeTox H295R High-throughput Steroidogenesis Assay for Corticosterone (CORTIC), maximum tolerated concentration (MTC) filtered results only (AID 2283917; active means hit-call score of the fitted dose curve at least 0.9, where 1 is the maximum; inactive means score below 0.9). The settings on record: actives raise or lower the signal. In a few lines: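 Forskolin-stimulated (10 uM, 48 h) H295R cells are dosed 48 h with chemical in DMSO (0.1% final); corticosterone change is quantified by HPLC-MS/MS and fitted bidirectionally against DMSO, unfiltered for MTT-derived MTC.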

Assay [6] deals with zebrafish Thyroid Hormone Receptor beta (TRb), thrb (gene 30607) (UniProt Q9PVE4). Description: ATG_zfTRb_XSP2: Attagene TRANS-FACTORIAL Multi-Species (XSP1) HepG2 Assay for zebrafish Thyroid Hormone Receptor beta (TRb) (AID 2283836). In a few lines:
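Multiplexed trans-activation in HepG2 cells, 24 h treatment, with reporter mRNA read by RT-PCR and capillary electrophoresis. Gain-of-signal against DMSO.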

Assay [7] has as its target human Thyroid hormone Receptor alpha (TRa), THRA (gene 7067) (UniProt P10827). Description: ATG_hTRa_XSP2: Attagene TRANS-FACTORIAL Multi-Species (XSP2) HepG2 Assay for human Thyroid hormone Receptor alpha (TRa) (AID 2283838). The method, boiled down:
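Gain-of-signal in reporter mRNA, relative to DMSO, after 24 h dosing of transfected HepG2; quantitation by RT-PCR fragment analysis on capillary electrophoresis.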

The test system of assay [8] is Sodium/Iodide Symporter (NIS), SLC5A5 (gene 6528). Briefly: CPHEA_Stoker_NIS_Inhibition_RAIU: CPHEA's Radioactive Iodide Uptake (RAIU) Assay for Sodium/Iodide Symporter (NIS) Inhibition, Stoker and Laws Labs (AID 2283841). The method, boiled down:
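Iodide uptake through human NIS is measured in an engineered HEK293T line. Cells take up 125I (329pM final) for 2 hours at room temperature alongside chemicals at 0.001–100uM. Retained radioactivity is counted, and the signal is expressed against DMSO controls.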

The nature of assay [9]: CPHEA_Stoker_NIS_Cytotoxicity: Cytotoxicity Assessment for CPHEA's Radioactive Iodide Uptake (RAIU) Assay for Sodium/Iodide Symporter (NIS) Inhibition, Stoker and Laws Labs (AID 2283897).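 On AC50: active means loss of ATP signal versus DMSO meaning cytotoxicity.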 The method, boiled down:
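ATP luminescence (Cell Titer Glo) measured viability, with loss of signal normalized to DMSO controls. Cells: hNIS-HEK293T-EPA, seeded 40 hours prior. Dosing: 0.001–100uM, 2 hours, room temperature, uptake buffer pH 7.4.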

Assay [10] is described as follows: ATG_XTT_Cytotoxicity_XSP2: Cytotoxicity Assessment in the Attagene TRANS-FACTORIAL Multi-Species (XSP2) HepG2 Assay (AID 2283837). The method, boiled down:
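XTT-based cell number read-out in human HepG2 liver cells carrying transfected reporter units, measured 24 h after chemical dosing. Activity is signal loss versus DMSO baseline.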

SMILES strings stand for the structures. Results filed as inconclusive are left out. Some compounds were tested as several samples or in several runs, with calls that do not always agree. Active and inactive are the calls of the source. How the source made its calls, unless noted: active means hit-call score of the fitted dose curve at least 0.9, where 1 is the maximum; inconclusive means response in the unintended direction; inactive means score below 0.9.

Chain of zebrafish Thyroid Hormone Receptor beta (TRb), thrb (gene 30607) (Q9PVE4 whole entry, looked up): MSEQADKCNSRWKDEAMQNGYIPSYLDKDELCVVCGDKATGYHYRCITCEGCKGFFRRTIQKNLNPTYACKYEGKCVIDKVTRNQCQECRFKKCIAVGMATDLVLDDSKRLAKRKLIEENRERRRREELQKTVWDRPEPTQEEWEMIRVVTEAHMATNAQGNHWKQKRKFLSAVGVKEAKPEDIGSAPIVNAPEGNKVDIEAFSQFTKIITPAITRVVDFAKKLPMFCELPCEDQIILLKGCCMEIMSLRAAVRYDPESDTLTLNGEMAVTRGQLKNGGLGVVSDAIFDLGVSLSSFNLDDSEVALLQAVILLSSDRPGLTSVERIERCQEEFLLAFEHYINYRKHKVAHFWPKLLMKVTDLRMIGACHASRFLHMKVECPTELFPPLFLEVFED
Chain of human Thyroid hormone Receptor alpha (TRa), THRA (gene 7067) (P10827 whole entry, looked up, the tested form may be a part): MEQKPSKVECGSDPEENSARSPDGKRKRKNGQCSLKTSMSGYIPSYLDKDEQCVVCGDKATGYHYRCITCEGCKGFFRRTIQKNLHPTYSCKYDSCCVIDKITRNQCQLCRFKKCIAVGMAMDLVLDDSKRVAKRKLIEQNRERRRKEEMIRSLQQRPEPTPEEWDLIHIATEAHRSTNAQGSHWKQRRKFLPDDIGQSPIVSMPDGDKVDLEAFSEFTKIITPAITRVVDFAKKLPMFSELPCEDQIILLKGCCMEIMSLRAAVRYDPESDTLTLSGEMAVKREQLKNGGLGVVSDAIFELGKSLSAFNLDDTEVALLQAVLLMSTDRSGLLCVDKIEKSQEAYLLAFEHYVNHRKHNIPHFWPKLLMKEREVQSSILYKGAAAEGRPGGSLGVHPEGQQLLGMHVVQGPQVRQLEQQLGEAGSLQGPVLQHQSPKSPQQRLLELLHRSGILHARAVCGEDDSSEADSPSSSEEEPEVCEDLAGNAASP

Take `CCS(=O)(=O)c1cccnc1S(=O)(=O)NC(=O)Nc1nc(OC)cc(OC)n1`: the molecule was called inactive in [1], in assay [2], in [3], in assay [4] and in assay [5].

`Oc1cc(Cl)ccc1Oc1ccc(Cl)cc1Cl`: the outcome in [6] and in assay [7] was inactive.

Take `CCc1ccc(C(=O)NN(C(=O)c2cc(C)cc(C)c2)C(C)(C)C)cc1`: the outcome in [8] and in assay [9] was inactive.

In the case of `COP(=S)(OC)Oc1ccc([N+](=O)[O-])cc1`, the outcome in assay [6], in assay [10] and in assay [7] was inactive.

For `N#Cc1c(Cl)c(Cl)c(Cl)c(C#N)c1Cl`, the outcome in assay [8] and in [9] was inactive.

For the molecule `CC(C)OC(=O)Nc1cccc(Cl)c1`, the result in [8] and in assay [9] was inactive.

`O=S(=O)(O)C(F)(F)C(F)(F)C(F)(F)C(F)(F)C(F)(F)C(F)(F)C(F)(F)C(F)(F)F`: the result in [8] and in assay [9] was inactive.

Turning to `C[C@H]1[C@H](c2ccc(Cl)cc2)SC(=O)N1C(=O)NC1CCCCC1`, the outcome in [8] and in assay [9] was inactive.

Regarding `ClC1C(Cl)C(Cl)C(Cl)C(Cl)C1Cl` (stereo unspecified), the outcome in assay [8] and in assay [9] was inactive.

Regarding `COP(=S)(OC)Oc1ccc(SC)c(C)c1`, the result in assay [7], in assay [8] and in assay [9] was inactive.

Turning to `CC[C@H](C)[C@H]1O[C@]2(C=C[C@@H]1C)C[C@@H]1C[C@@H](C/C=C(\C)[C@@H](O[C@H]3C[C@H](OC)[C@@H](O[C@H]4C[C@H](OC)[C@@H](O)[C@H](C)O4)[C@H](C)O3)[C@@H](C)/C=C/C=C3\CO[C@@H]4[C@H](O)C(C)=C[C@@H](C(=O)O1)[C@]34O)O2` (tested in a mixture with another compound), the outcome in [8] and in assay [9] was inactive.

As a reminder, the AC50 is the concentration giving half of the maximal activity seen. As to `CC1(c2ccc(Oc3ccccc3)cc2)OC(=O)N(Nc2ccccc2)C1=O` (stereo unspecified), the result in assay [8] was inactive. Further, in assay [9], the AC50 was 5.4 µM (active).

For `CCOCN(C(=O)CCl)c1c(C)cccc1CC`, the molecule was called inactive in [6].

With `CC(C)(C)C(O)/C(=C\c1ccc(Cl)cc1Cl)n1cncn1` (stereo unspecified), the result in assay [6] and in assay [7] was inactive. The AC50 in assay [10] is 100 µM (active); in assay [8], 35.9 µM (active); in assay [9] it was 50 µM (active).

With `O=C(Nc1ccccc1)Nc1cnns1`, in assay [8], the outcome was inactive. Also, the AC50 in assay [1] is 35.2 µM (active); in [2] it was 14.3 µM (active); in [3] it was 37.8 µM (active); in assay [4], 41.7 µM (active); in assay [5], 31.8 µM (active).

Source of the values: PubChem BioAssay (EPA / NIEHS).
